# The campaign covered roughly 330,000 compounds. About 900 (0.27%) were called active.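 How the source made its calls: active means inhibition above the campaign's mean inhibition across all tested compounds plus 3 SD (cut at about 9.9% in these data); inactive means the rest.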 Shown is part of a subset that was picked to be rich in actives.
# Assay: E. coli V3065 growth inhibition, primary screen, counter-screen for AddAB inhibitor project, absorbance, OD600 (AID 449728);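 further: uninfected addAB+ strain grown without phage in ampicillin broth; 0% = DMSO wells and 100% = ciprofloxacin 0.95 µg/ml wells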
# Conditions: 18 h, at 11.9 µM, active compounds read high
row,Compound,inhibition
1,COC(=O)c1ccc(COC(=O)c2cnccn2)cc1,-0.61% (inactive)
2,NNC(=O)c1ccc(COCC(F)(F)C(F)F)cc1,3.04% (inactive)
3,Cc1ccc(C23CC4CC(CC(C(=O)NCC(=O)O)(C4)C2)C3)cc1,1% (inactive)
4,Cc1ccc(CSCC2Nc3ccc(C(=O)N4CCN(c5ccc(F)cc5)CC4)cc3NC2=O)cc1 (stereo not given),-0.76% (inactive)
5,O=C(NCC#CCSc1nnc(-c2cccc3ccccc23)o1)c1cccs1,10.2% (active)
6,CC(C)(C)NC(=O)COC(=O)c1cc(Br)ccc1Cl,-0.09% (inactive)
7,CCCCN(CC)CCNC(=O)c1[nH]c(C)c(C(C)=O)c1C,-0.92% (inactive)
8,O=C(CNCCO)NC12CC3CC(CC(C3)C1)C2,-2.56% (inactive)
9,CSc1ccccc1NC(=O)C(C)N1C(=O)c2ccccc2S1(=O)=O (stereo not given),-0.94% (inactive)
10,CC1CC(C)CN(CCC(=O)Nc2ccc3c(c2)CCC3)C1 (stereo not given),1.48% (inactive)
11,CN(C)CCCn1c(SCc2ccc(Cl)cc2)nnc1-c1ccncc1,-1.29% (inactive)
12,CC(=O)OCCOCn1cnn2c(=O)c(Br)c(C)nc12,-2.04% (inactive)
13,CC(=O)NC(=S)Nc1ccc(NC(=S)NC(=O)c2ccc([N+](=O)[O-])cc2)cc1,-0.16% (inactive)
14,O=C(Nc1ccc(Br)cn1)c1ccc([N+](=O)[O-])cc1Cl,2.77% (inactive)
15,CCn1cc(/C=C2/SC(=S)NC2=O)c(C)n1,0% (inactive)
16,Oc1c(Cl)cc(Cl)c(Cl)c1Cc1c(O)c(Cl)cc(Cl)c1Cl,12.2% (active)
17,C=C1c2c(Cl)ccc(O)c2C(O)=C2C(=O)[C@]3(O)C(O)=C(C(N)=O)C(=O)[C@@H](N(C)C)[C@@H]3[C@@H](O)C12 (stereo not given in full),103% (active)
18,CC1CC(C)CN(CCOc2cccc3ccccc23)C1 (stereo not given),0.17% (inactive)
19,Cc1nnc(SCC2=C(C(=O)O)N3C(=O)C(NC(=O)Cn4nc(C)c(Cl)c4C)C3SC2)s1 (stereo not given),1.18% (inactive)
20,COc1ccc(NC(=O)CSc2nc(SC)ns2)c(OC)c1,-1.11% (inactive)
21,O=C(NC(=S)Nc1ncccn1)c1ccccc1Br,0.5% (inactive)
22,O=C(CCC(=O)NNc1nc2ccccc2c2nc(-c3ccccc3)nn12)NCCCN1CCCC1=O,-1.57% (inactive)
23,Cc1onc(NC(=O)c2ccc([N+](=O)[O-])o2)c1Br,6.74% (inactive)
24,CCn1c(=O)c([N+](=O)[O-])c(NCc2ccc3c(c2)OCO3)c2ccccc21,0.41% (inactive)
25,COc1ccc(CCNC(=O)/C(C#N)=C2\N=C(NC(=O)c3cccs3)c3ccccc32)cc1,-0.34% (inactive)

row,Compound,inhibition
1,Cc1[nH]nc(SCC(=O)NCC(C)C)c1[N+](=O)[O-],-0.08% (inactive)
2,CONC(=O)c1cc(OCC(F)(F)F)ccc1OCC(F)(F)F,-0.41% (inactive)
3,O=C(NCC1CCCO1)/C(=C/c1ccc(Cl)cc1)NC(=O)c1ccccc1 (stereo not given),0.6% (inactive)
4,CN1CCN(c2cc3c(cc2F)c(=O)c(C(=O)O)cn3CCF)CC1,100% (active)
5,Cc1ccccc1NC(=O)NC1(C(=O)N2CCCC2)CCCCC1,-1.26% (inactive)
6,COc1ccc(CC(=O)Nc2c(C(N)=O)oc3ccccc23)cc1,-1.77% (inactive)
7,CCCc1nc(N)nc2c1C(=O)CC(C)(C)C2,0% (inactive)
8,CCOc1ccc(OCCSc2nc3ccccc3n2CC(=O)O)cc1,-0.94% (inactive)
9,Nc1nonc1-n1nnc(C(=O)N/N=C/c2cc(Br)ccc2O)c1CSC1=NCCS1,12.6% (active)
10,CCn1c(=O)cc(SCC(=O)NCc2ccc3c(c2)OCO3)c2ccccc21,-0.5% (inactive)
11,COc1cccc(/C=N/Nc2ncc(C(F)(F)F)cc2Cl)c1O,15.6% (active)
12,CCNC(=S)N1CCN(c2ncccn2)CC1,0.78% (inactive)
13,O=C(NCc1ccccn1)Nc1ccc(Cl)cc1,-3.41% (inactive)
14,CCOCCCn1c(NN)nc2ccccc2c1=O,2.87% (inactive)
15,CCn1cc(C(=O)NCCC(=O)NCCO)c(=O)c2cc3c(cc21)OCO3,1.2% (inactive)
16,COc1ccc(C(=O)c2oc3ccc(Br)cc3c2NC(C)=O)cc1,98.8% (active)
17,O=C(Cn1cc(C(=O)c2cccs2)c2ccccc21)NCc1cccs1,0.18% (inactive)
18,CCn1c(/C=C/c2ccc([N+](=O)[O-])o2)nc2ccccc2c1=O,21.6% (active)
19,C[N+]1(CCNC(=O)/C=N/O)CCCCC1,-1.11% (inactive)
20,Cc1ccc(NC(=O)CN(C)C(=O)c2ccc(Br)o2)cc1,0.43% (inactive)
21,CCCCNC(=O)Nc1c(C)cc(SC#N)cc1C,2.5% (inactive)
22,COc1ccc(C(=O)CC(=O)C(=O)Nc2cc([N+](=O)[O-])ccc2OC)cc1,-2.64% (inactive)
23,O=C(Nc1cccnc1Cl)c1cc(-c2ccccc2O)on1,-1.11% (inactive)
24,Cc1cn(C2C=CC(CO)O2)c(=O)[nH]c1=O (stereo not given),8.77% (inactive)
25,COc1cc(NC(=S)NCc2ccco2)c(OC)cc1Cl,-0.7% (inactive)

row,Compound,inhibition
1,CN1CCN(C(=O)c2cnn(-c3ccccc3)c2NC(=O)c2ccc([N+](=O)[O-])cc2)CC1,-0.94% (inactive)
2,COc1ccc(/C=C/C(=O)c2cc(Br)ccc(=O)c2O)cc1,10.9% (active)
3,COc1ccc(NC(=O)CCn2ccnc2)c(OC)c1,-1.17% (inactive)
4,CCCCCCn1cc(C(=O)O)c(=O)c2cc(F)c(N3CCCCC3)cc21,1.34% (inactive)
5,COc1cccc(OC)c1C(=O)NC(=S)NCc1ccco1,1.37% (inactive)
6,O=C(CSc1ccc(-c2ccccc2)nn1)NCC1CCCO1 (stereo not given),0.59% (inactive)
7,Cc1cc(=O)oc2cc(OCC(=O)N3CCN(c4ccc(F)cc4)CC3)c(Cl)cc12,1.94% (inactive)
8,N#Cc1c(-c2ccc(F)cc2)cc(C2CC2)nc1SCC(=O)c1cccs1,-0.26% (inactive)
9,COc1ccc(NC(=O)c2ccccc2[N+](=O)[O-])cc1OC,-1.73% (inactive)
10,COc1ccc(OCc2nnc3n2N=C(c2ccccc2)C(CC(=O)O)S3)cc1 (stereo not given),-0.43% (inactive)
11,O=c1c(-c2ccc(Cl)cc2)[n+]([O-])c2ccccc2n1OCc1nc2ccccc2[nH]1,0.49% (inactive)
12,O=C(Nc1ccc2nc3n(c(=O)c2c1)CCCC3)c1ccc(Cl)nc1,-2.17% (inactive)
13,CC1(C)CC2CC(C)(CN2c2ncnc3ccc(Br)cc23)C1 (stereo not given),-0.09% (inactive)
14,CCOC(=O)c1ccc(NC(=O)Cn2cnc3cc(C)c(C)cc32)cc1,16.7% (active)
15,Oc1ccc(Br)cc1/C=N/Nc1ccccn1,9.57% (inactive)
16,COCCNS(=O)(=O)c1cc(Br)ccc1OC,-1.08% (inactive)
17,Cc1nn2c3cc(N4CCOCC4)ccc3nc2c2ccccc12,0.55% (inactive)
18,C=CC1=C(C(=O)O)N2C(=O)[C@@H](NC(=O)/C(=N\OCC(=O)O)c3csc(N)n3)[C@H]2SC1,97.5% (active)
19,O=S(=O)(c1ccc(Br)cc1)n1ccc2ccccc21,0.82% (inactive)
20,O=C(O)CSc1nccc2ccccc12,-0.18% (inactive)
21,COc1ccc(C(=O)c2c3ccc([N+](=O)[O-])cc3[n+]([O-])n2CCCN)cc1,9.95% (active)
22,O=C(O)C(c1ccccc1)N1C(=O)/C(=C\c2ccc(-c3cccc(Cl)c3)o2)SC1=S (stereo not given),-3.78% (inactive)
23,CCOC(=O)N1CCN(Cc2nc3cc(NC(=O)CC)ccc3n2CC)CC1,-0.18% (inactive)
24,O=C(NNC(=O)c1cc(S(=O)(=O)N2CCCCC2)ccc1Cl)c1ccccc1O,10.3% (active)
25,COc1c(N2CCN(C(=S)Nc3ccccc3F)C(C)C2)c(F)cc2c(=O)c(C(=O)O)cn(C3CC3)c12 (stereo not given),99% (active)

row,Compound,inhibition
1,O=C(CSc1ccccn1)N1CCN(S(=O)(=O)c2ccc(Cl)cc2)CC1,-1.3% (inactive)
2,O=C(CC1SC(N2CCCC2)=NC1=O)Nc1ccc(C(=O)NCCc2ccc(F)cc2)cc1 (stereo not given),-1.3% (inactive)
3,CCOc1ccccc1NC(=S)N1CCN(c2cccc(C)c2C)CC1,0.08% (inactive)
4,CC(C)(C)OC(=O)C1=C(CO)CS[C@@H]2[C@H](NC(=O)Cc3ccccc3)C(=O)N12,1.43% (inactive)
5,CCOc1ccccc1NC(=O)Cc1cccs1,1.04% (inactive)
6,CC1CCCC(NC(=O)c2cc(S(=O)(=O)N3CCCCC3)ccc2Cl)C1C (stereo not given),-1.24% (inactive)
7,CN(C)[C@@H]1C(=O)C(C(N)=O)=C(O)[C@@]2(O)C(=O)C3=C(O)c4c(O)ccc(Cl)c4[C@@H](O)[C@H]3C[C@@H]12,102% (active)
8,COC(=O)N/N=C/c1c[n+]([O-])c2ccccc2[n+]1[O-],93.8% (active)
9,CCCCNC(=O)c1cn(CC)c2cc(N3CCN(C(=O)c4ccco4)CC3)c(F)cc2c1=O,5.88% (inactive)
10,COc1ccc(OC)c(CCNC(=O)c2nn(C)c3c2CS(=O)(=O)c2ccccc2-3)c1,0.84% (inactive)
11,CSC(=S)N/N=C/c1c[nH]c2ccccc12,12.8% (active)
12,O=C1c2ccccc2C(=O)N1CCC(O)C[N+](=O)[O-] (stereo not given),3.02% (inactive)
13,COc1ccc(C)cc1N(CC(=O)NC(C)c1ccccc1)S(C)(=O)=O (stereo not given),0.84% (inactive)
14,CC(C)[C@H](NC(=O)c1ccc(F)cc1)C(=O)OCC(=O)NC(=O)c1cccn1C,-1.29% (inactive)
15,Cc1nc2ccccc2nc(=O)c1NNc1ccc([N+](=O)[O-])cc1,-0.37% (inactive)
16,C=CCNC(=O)c1cc(-c2ccccc2O)on1,85.1% (active)
17,COc1cc(NS(=O)(=O)c2ccc(NC(=O)c3ccc([N+](=O)[O-])cc3)cc2)ncn1,1.53% (inactive)
18,O=C1c2ccccc2C2=Nc3ccccc3SC(c3ccccc3F)C12 (stereo not given),19.9% (active)
19,COC(=O)CSc1nc2c(c(C3CC=CCC3)c1C#N)CCC2 (stereo not given),0.17% (inactive)
20,Cc1occc1C(=O)NC1CCCN(Cc2ccc(CC(C)C)cc2)C1 (stereo not given),-0.68% (inactive)
21,O=C(NCC1CCCO1)C(C(=O)c1ccccc1)n1cc(Cl)ccc1=O (stereo not given),96.6% (active)
22,CN1CCN(C(c2cc3cc4c(cc3[nH]c2=O)OCCO4)c2nnnn2C2CCCC2)CC1 (stereo not given),0.75% (inactive)
23,CCc1c(C)nc2ncnn2c1N1CCC(C(=O)NCc2ccc3c(c2)OCO3)CC1,-1.08% (inactive)
24,CC(=O)Nc1ccc(NC(=O)COc2ccc(S(=O)(=O)NC(C)c3ccccc3)cc2)cc1 (stereo not given),2.38% (inactive)
25,Nc1nonc1-n1nnc(C(=O)N/N=C/c2ccccc2O)c1CN1CCCC1,-0.26% (inactive)
